Experimental data reported in PubChem BioAssay (NCATS).
Results filed as inconclusive are left out. Unless noted, calls follow the shape of the dose curve; as a rule, active = well fitted curve in either direction with a large enough effect (not every such curve was filed as active); inconclusive = small, poorly fitted or top-dose-only effect, or another doubt; inactive = flat fitted curve, though single readings scatter.

What was measured:
[1] = AP1 Signaling Pathway (AID 357); conditions: ME-180 AP-1-bla reporter, EGF-induced, beta-lactamase ratio, 5 h; at 17.2 µM (top of the series) unless noted;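 also: ME-180 reporter cells stimulated with EGF at its EC50 level; % is scaled to controls: 0 for no effect and ±100 for the full control effect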
Procedure, shortened: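 AP-1-bla ME-180 cells, Opti-MEM + 0.5% dialyzed FBS, plated overnight 37 °C. Cpd titration + EC50 EGF, 5 h 37 °C. CCF4 2.5 h RT; ex 405, em 460/530 ratio → %activity, AC50.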

[2] = NFAT Signaling Pathway (AID 444); conditions: Jurkat NFAT-bla M1, carbachol, beta-lactamase ratio, 5 h; at 17.2 µM (top of the series) unless noted;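 also: carbachol stimulus at about its EC50 of 1 µM final; % is scaled to controls: 0 for no effect and ±100 for the full control effect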
Procedure, shortened: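 Read-out: CCF4 FRET ratio (460 nm/530 nm) after 1 h RT dye loading, used for %activity and AC50 from titration series. Cells: Jurkat NFAT-β-lactamase/M1 line, treated with compound plus 1 uM carbachol for 5 h, 37 °C.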

[3] = Stat Signaling Pathway (AID 446); conditions: ME-180 (cervical carcinoma) SIE beta-lactamase reporter, IL-6 stimulated, 5 h; at 17.2 µM (top of the series) unless noted;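 also: ME-180 cervical cancer cells given 40 pM IL-6 alongside compound; SIE-controlled beta-lactamase reporter measured as 460/530 nm FRET emission ratio; % is scaled to controls: 0 for no effect and ±100 for the full control effect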
Procedure, shortened: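 Normalization used AC90 stimulation (300 pM IL-6) and AC90 inhibition (125 nM pan-JAK inhibitor at 40 pM IL-6). The underlying signal is SIE-driven beta-lactamase in ME-180 cells after 5 h IL-6 exposure with compound.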

[4] = target: Glucocorticoid receptor (Homo sapiens) (UniProt P04150); assay: GR-GFP Redistribution (AID 450;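 active = compounds whose dose series gives a full or clear partial fitted curve of increased nuclear translocation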; also: potency is read from the fitted curve at half-maximal effect)
Glucocorticoid receptor (Homo sapiens), sequence (P04150 whole entry, looked up): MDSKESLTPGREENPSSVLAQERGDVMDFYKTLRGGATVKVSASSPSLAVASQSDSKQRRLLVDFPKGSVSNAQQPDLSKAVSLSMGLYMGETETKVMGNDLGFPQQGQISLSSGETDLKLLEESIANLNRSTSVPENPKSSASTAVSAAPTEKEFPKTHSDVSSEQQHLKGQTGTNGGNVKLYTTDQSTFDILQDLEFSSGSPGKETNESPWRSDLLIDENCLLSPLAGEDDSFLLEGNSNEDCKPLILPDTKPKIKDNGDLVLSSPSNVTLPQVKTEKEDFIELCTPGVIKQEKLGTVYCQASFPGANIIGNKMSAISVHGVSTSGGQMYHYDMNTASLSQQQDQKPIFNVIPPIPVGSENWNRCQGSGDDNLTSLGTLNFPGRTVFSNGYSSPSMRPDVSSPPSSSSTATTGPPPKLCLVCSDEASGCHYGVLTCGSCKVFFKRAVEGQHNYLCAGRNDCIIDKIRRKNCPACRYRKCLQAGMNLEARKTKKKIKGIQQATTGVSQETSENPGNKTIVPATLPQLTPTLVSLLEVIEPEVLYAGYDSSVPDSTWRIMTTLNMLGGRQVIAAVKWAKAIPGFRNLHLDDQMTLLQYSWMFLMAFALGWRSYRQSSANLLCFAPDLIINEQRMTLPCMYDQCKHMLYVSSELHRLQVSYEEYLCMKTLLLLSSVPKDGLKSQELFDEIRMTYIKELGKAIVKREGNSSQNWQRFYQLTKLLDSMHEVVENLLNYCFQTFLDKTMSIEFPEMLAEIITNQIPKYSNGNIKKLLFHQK

COc1ccc(C(=O)c2oc3nc(C)cc(C)c3c2N)cc1
inactive: activity change, negative = inhibition [1] -14.2% | activity change, negative = inhibition [2] 13% | activity, negative = inhibition [3] -8.18% | Potency [4] > 20.6 µM

CC1(C)Cc2c(sc3ncn4nnnc4c23)CO1
inactive: activity change, negative = inhibition [1] -0.575% | activity change, negative = inhibition [2] 0.343% | activity, negative = inhibition [3] 2.69% | Potency [4] > 20.6 µM

O=C(Nc1ccccc1C(=O)NCCCn1ccnc1)c1ccccc1
inactive: activity change, negative = inhibition [1] 1.7% | activity change, negative = inhibition [2] 5.76% | activity, negative = inhibition [3] 3.12% | Potency [4] > 20.6 µM

CC(=O)OC12CC3CC(C1)C(=NO)C(C3)C2
inactive: activity change, negative = inhibition [1] 9.34% | activity change, negative = inhibition [2] 1.23% | activity, negative = inhibition [3] 13.8% | Potency [4] > 20.6 µM

CCCSc1nc(C)c(CC(=O)OCC)c(=O)[nH]1
inactive: activity change, negative = inhibition [1] -4.57% | activity change, negative = inhibition [2] -4.22% | activity, negative = inhibition [3] -2.57% | Potency [4] > 20.6 µM

COc1ccccc1N1CCN(C2CCN(C(=O)c3cccs3)CC2)CC1
inactive: activity change, negative = inhibition [1] 4.38% | activity change, negative = inhibition [2] -21.8% | activity, negative = inhibition [3] 19.6% | Potency [4] > 20.6 µM

COC(=O)/C=c1/s/c(=C(\C#N)C(=O)NCc2ccco2)n(-c2ccccc2)c1=O
inactive: activity change, negative = inhibition [1] -2.83% | activity change, negative = inhibition [2] -25.7% | activity, negative = inhibition [3] 5.13% | Potency [4] > 20.6 µM

CN(C)C=C1C(=O)c2ccccc2C1=O
inactive: activity change, negative = inhibition [1] 6.29% | activity change, negative = inhibition [2] 3.97% | activity, negative = inhibition [3] 1.64% | Potency [4] > 20.6 µM

Cn1c(=O)oc2cc(C(=O)c3ccccc3)ccc21
inactive: activity change, negative = inhibition [1] -10.8% | activity change, negative = inhibition [2] -9.48% | activity, negative = inhibition [3] 0.21% | Potency [4] > 20.6 µM

O=C(N(c1ccccc1)c1ccccc1)n1ccnc1
inactive: activity change, negative = inhibition [1] 7.1% | activity change, negative = inhibition [2] 10.9% | activity, negative = inhibition [3] 0.426% | Potency [4] > 20.6 µM

C[N+]1(CCNC(=O)/C=N/O)CCCCC1
inactive: activity change, negative = inhibition [1] 7.1% | activity change, negative = inhibition [2] -12.9% | activity, negative = inhibition [3] 5.42% | Potency [4] > 20.6 µM

CCc1ccc(NC(=O)CSC2=C(C#N)C(c3ccco3)C3=C(CCCC3=O)N2)cc1 (stereo not drawn)
inactive: activity change, negative = inhibition [1] -12.8% | activity change, negative = inhibition [2] -17.6% | activity, negative = inhibition [3] -16.5% | Potency [4] > 20.6 µM

Cc1ccc(-n2[nH]c(C)c(C=Nc3cc(C)ccn3)c2=O)cc1
inactive: activity change, negative = inhibition [1] 2.52% | activity change, negative = inhibition [2] -2.28% | activity, negative = inhibition [3] 4.82% | Potency [4] > 20.6 µM

Nc1ccc2cn[nH]c2c1
inactive: activity change, negative = inhibition [1] 4.71% | activity change, negative = inhibition [2] 2.08% | activity, negative = inhibition [3] 6.7% | Potency [4] > 20.6 µM

CCOC(=O)c1c(CN2CCN(CCO)CC2)n(C)c2cc(Br)c(OC)cc12
inactive: activity change, negative = inhibition [1] 19.8% | activity change, negative = inhibition [2] 29.2% | activity, negative = inhibition [3] -13.7% | Potency [4] > 20.6 µM

CCN(CC)CCCN1C(=O)C(=O)/C(=C(/O)c2ccccc2)C1c1cc(OC)ccc1OC (stereo not drawn)
inactive: activity change, negative = inhibition [1] 3.34% | activity change, negative = inhibition [2] 7.04% | activity, negative = inhibition [3] 3.31% | Potency [4] > 20.6 µM

CSc1nc(Oc2ccc(=O)[nH]n2)nc(N(C)C)n1
inactive: activity change, negative = inhibition [1] 0.488% | activity change, negative = inhibition [2] -5.44% | activity, negative = inhibition [3] 3.84% | Potency [4] > 20.6 µM

CSc1nncc(=O)[nH]1
inactive: activity change, negative = inhibition [1] 16.2% | activity change, negative = inhibition [2] 0.69% | activity, negative = inhibition [3] -3.78% | Potency [4] > 20.6 µM

O=C(O)c1cc2sccc2s1
inactive: activity change, negative = inhibition [1] -0.721% | activity change, negative = inhibition [2] -6.24% | activity, negative = inhibition [3] 2.27% | Potency [4] > 20.6 µM

Cc1cc(C)n(-c2c(F)c(F)c(CN3CCCCC3)c(F)c2F)n1
inactive: activity change, negative = inhibition [1] -3.48% | activity change, negative = inhibition [2] -27.9% | activity, negative = inhibition [3] 5.23% | Potency [4] > 20.6 µM

CCCOC(=O)CSC1=C(C#N)C(c2ccccc2OC)C(C#N)C(=O)N1 (stereo not drawn)
inactive: activity change, negative = inhibition [1] -16.4% | activity change, negative = inhibition [2] 13.9% | activity, negative = inhibition [3] -22.7% | Potency [4] > 20.6 µM

Nc1ccc2[nH]ncc2c1
inactive: activity change, negative = inhibition [1] 5.98% | activity change, negative = inhibition [2] -1.96% | activity, negative = inhibition [3] -0.564% | Potency [4] > 20.6 µM

Cc1cc(C)n(Cc2ccc(C(=O)NCCC3=CCCCC3)o2)n1
inactive: activity change, negative = inhibition [1] -15.1% | activity change, negative = inhibition [2] -1.94% | activity, negative = inhibition [3] 1.51% | Potency [4] > 20.6 µM

CC(=O)C1=C(O)C(=O)N(Cc2cccnc2)C1c1ccccc1Cl (stereo not drawn)
inactive: activity change, negative = inhibition [1] 3.06% | activity change, negative = inhibition [2] 3.26% | activity, negative = inhibition [3] 1.82% | Potency [4] > 20.6 µM

CCCC1CC(=O)OC1(C)C(=O)CSc1n[nH]c(-c2ccccc2)n1 (stereo not drawn)
inactive: activity change, negative = inhibition [1] -6.44% | activity change, negative = inhibition [2] 8.59% | activity, negative = inhibition [3] -7.88% | Potency [4] > 20.6 µM

COc1cccc(OC)c1C(=O)Nc1nc2ccc(S(C)(=O)=O)cc2s1
inactive: activity change, negative = inhibition [1] -25.1% | activity change, negative = inhibition [2] 21% | activity, negative = inhibition [3] -10.6% | Potency [4] > 20.6 µM

Cc1cccc(C)c1N1C(=O)C2ON(c3ccccc3)C(c3ccncc3)C2C1=O (stereo not drawn)
inactive: activity change, negative = inhibition [1] 1.5% | activity change, negative = inhibition [2] 11.5% | activity, negative = inhibition [3] -5.83% | Potency [4] > 20.6 µM

Cc1nc2c(c(=O)n1CC1CCCO1)c1nc3ccccc3nc1n2CCC(C)C (stereo not drawn)
inactive: activity change, negative = inhibition [1] 6.32% | activity change, negative = inhibition [2] -6.4% | activity, negative = inhibition [3] -12.2% | Potency [4] > 20.6 µM

C=CCOc1nc2c(c(=O)n(Cc3ccc(Cl)c(Cl)c3)c(=O)n2C)n1C
inactive: activity change, negative = inhibition [1] -3.25% | activity change, negative = inhibition [2] -2.4% | activity, negative = inhibition [3] 7.85% | Potency [4] > 20.6 µM

CC1CC(C(F)(F)F)n2ncnc2N1 (stereo not drawn)
inactive: activity change, negative = inhibition [1] 5.99% | activity change, negative = inhibition [2] -3.22% | activity, negative = inhibition [3] 12.9% | Potency [4] > 20.6 µM

O=C1[C@@H]2[C@H](C(=O)N1n1cnnc1)[C@H]1C=C[C@@H]2C1
inactive: activity change, negative = inhibition [1] -2.82% | activity change, negative = inhibition [2] 1.6% | activity, negative = inhibition [3] 3.44% | Potency [4] > 20.6 µM

CCCCOc1ccc(C)cc1CN(CCO)CCO
inactive: activity change, negative = inhibition [1] 27.9% | activity change, negative = inhibition [2] -9.6% | activity, negative = inhibition [3] 5.48% | Potency [4] > 20.6 µM

N#CCCN(C(=O)c1ccco1)c1ccccc1
inactive: activity change, negative = inhibition [1] -22.8% | activity change, negative = inhibition [2] 2.26% | activity, negative = inhibition [3] 9.28% | Potency [4] > 20.6 µM

O=C1C(=O)N(Cc2cccnc2)C(c2ccccn2)/C1=C(/O)c1ccc(F)cc1 (stereo not drawn)
inactive: activity change, negative = inhibition [1] 10.7% | activity change, negative = inhibition [2] 3.79% | activity, negative = inhibition [3] 0.323% | Potency [4] > 20.6 µM

Cc1csc2nc(CSc3nc4ccccc4o3)cn12
inactive: activity change, negative = inhibition [1] -11.6% | activity change, negative = inhibition [2] -1.77% | activity, negative = inhibition [3] 4.59% | Potency [4] > 20.6 µM

CCCOc1ccc(N2C(=O)CC(N(CCC)C(=O)CCC(=O)O)C2=O)cc1 (stereo not drawn)
inactive: activity change, negative = inhibition [1] 3.59% | activity change, negative = inhibition [2] 18.7% | activity, negative = inhibition [3] 6.31% | Potency [4] > 20.6 µM

CC(C)CCOc1ccc(Cl)cc1CN1CCOCC1
inactive: activity change, negative = inhibition [1] 26.6% | activity change, negative = inhibition [2] 5.23% | activity, negative = inhibition [3] 9.43% | Potency [4] > 20.6 µM

COc1ccc(CNC(=O)[C@H](C)NC(=O)C2CCN(S(=O)(=O)c3ccc(C)cc3)CC2)cc1
inactive: activity change, negative = inhibition [1] 0.123% | activity change, negative = inhibition [2] 0.0617% | activity, negative = inhibition [3] 2.4% | Potency [4] > 20.6 µM

CC1(C(=O)CSc2nc3ccccc3s2)CCC(=O)O1 (stereo not drawn)
inactive: activity change, negative = inhibition [1] -6.34% | activity change, negative = inhibition [2] 1.72% | activity, negative = inhibition [3] 4.74% | Potency [4] > 20.6 µM

Cc1nc(Nc2ncc3c(n2)CCCC3=O)nc2ccccc12
inactive: activity change, negative = inhibition [1] 16.8% | activity change, negative = inhibition [2] 19.8% | activity, negative = inhibition [3] 0.527% | Potency [4] > 20.6 µM

O=C(Nc1ncccc1Cl)c1cccc(F)c1
inactive: activity change, negative = inhibition [1] 2.04% | activity change, negative = inhibition [2] 4.8% | activity, negative = inhibition [3] 8.27% | Potency [4] > 20.6 µM

CCC(CC)C1C(C#N)=C(N)Oc2n[nH]c(C)c21 (stereo not drawn)
inactive: activity change, negative = inhibition [1] -22.7% | activity change, negative = inhibition [2] -13.2% | activity, negative = inhibition [3] -16.5% | Potency [4] > 20.6 µM

Nc1nc(NC(=O)Cc2ccccc2)nn1-c1ccccc1
inactive: activity change, negative = inhibition [1] 5.76% | activity change, negative = inhibition [2] 9.17% | activity, negative = inhibition [3] 4.24% | Potency [4] > 20.6 µM

N#C/C(C(=O)N1CCOCC1)=C1/SC(Cc2ccccc2)C(=O)N1c1ccccc1 (stereo not drawn)
inactive: activity change, negative = inhibition [1] 6.74% | activity change, negative = inhibition [2] -2.77% | activity, negative = inhibition [3] -8.3% | Potency [4] > 20.6 µM

COc1ccc(C2CC(C(F)(F)F)n3ncc(C(=O)NCC4CCCO4)c3N2)cc1OC (stereo not drawn)
inactive: activity change, negative = inhibition [1] -0.991% | activity change, negative = inhibition [2] 3.91% | activity, negative = inhibition [3] -0.435% | Potency [4] > 20.6 µM

Fc1cnc(N2CCOCC2)nc1NCc1ccccc1
inactive: activity change, negative = inhibition [1] 10.9% | activity change, negative = inhibition [2] -3.23% | activity, negative = inhibition [3] -8.43% | Potency [4] > 20.6 µM

Cc1cc(C)nc(NC2=NCC(=O)N2c2ccccc2)n1
inactive: activity change, negative = inhibition [1] 13.1% | activity change, negative = inhibition [2] -8.71% | activity, negative = inhibition [3] 9% | Potency [4] > 20.6 µM
